Source: PubChem BioAssay
A selection: hits, their analogues and other compounds. The true share with any hit is near 6.7%.
KB-V1 MDR tox – KB-V1 MDR subline cytotoxicity | AID 1347076 | Potency, µM (series often up to 46.1 µM), most hits filed as cytotoxic | hit rate 3.4% among 400,000 | KB-V1 MDR cells viability, CellTiter-Glo, 72 h; also: nearly all actives have a fitted effect of over 60% in size
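Cytotoxicity via CellTiter-Glo luminescence after 72 h compound exposure at 37 degrees C. Cells: drug-selected KB-V1 line, DMEM phenol-red free plus 10% FBS. Compounds tested at multiple concentrations; normalized data fitted to concentration-effect curves.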
MCF10A rerep – induces DNA re-replication in MCF 10a normal breast cells; AID 624296; Potency, µM (titrated, usually from 46.1 µM), usual class: activators; MCF 10A DNA re-replication, Hoechst nuclear intensity, 48 h; hit rate 2.9% among 350,000; also: nearly all actives have a fitted effect of over 50% in size
PINK1 modulator – modulators of PINK1 expression. PINK1 immunofluorescence, high-content cytometry, 24 h. Potency, µM (series often up to 76.6 µM), hits mostly activators. hit rate 0.2% among 410,000. AID 624263; active = well fitted activation curve with a large enough effect; inconclusive = small, poorly fitted or top-dose-only effect; cell line not stated here; also: nearly all actives have a fitted effect of over 65% in size
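PINK1 protein level read as immunofluorescence by microplate cytometer in a fixed, stained stable cell line after 24 h exposure to five compound concentrations, with CCCP as control.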
KB-3-1 cytotox – KB-3-1 parental cell cytotoxicity; KB-3-1 viability, CellTiter-Glo ATP luminescence, 72 h; Potency, µM (titrated, usually from 46.1 µM), usual class: cytotoxic; hit rate 1.4% among 400,000; AID 1347075; also: nearly all actives have a fitted effect of over 60% in size
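Parental KB-3-1 adenocarcinoma cells in phenol-red-free DMEM with 10% FBS were pin-treated with compounds at several concentrations, incubated 72 h at 37 °C, and viability read by CellTiter-Glo luminescence; concentration-effect curves were fitted after normalization.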
SW480 rerep – inducers of DNA re-replication in SW480 colon cancer cells | SW480 DNA re-replication, Hoechst DNA content imaging, 48 h | AID 624297 | Potency, µM (top dose mostly 46.1 µM), actives largely listed as activators | hit rate 1.8% among 340,000; also: nearly all actives have a fitted effect of over 55% in size
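Hoechst fluorescence of nuclei (405 nm excitation, 500-530 nm emission) measured by plate-scanning imager after 48 hr compound exposure at 37 C; re-replication scored as increased number of nuclei with elevated intensity.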
Hits are given with their value; [ ] = remark or other dose. Unless noted, calls follow the shape of the dose curve; as a rule, active = well fitted curve in the direction sought with a large enough effect; inconclusive = small, poorly fitted or top-dose-only effect, or another doubt; inactive = no such curve, though single readings can be large; an effect the other way counts as inactive or inconclusive.

Screening CCCC(=O)NNc1c2ccccc2nc2ccccc12 returned KB-V1 MDR tox 16µM, MCF10A rerep inactive, PINK1 modulator inactive, KB-3-1 cytotox inactive and SW480 rerep inactive.
Screening COc1ccc(C(CC(=O)Nc2ccc(Cl)cc2F)NC(=O)C(F)(F)F)cc1 (centres undefined) returned KB-V1 MDR tox 8.2µM, MCF10A rerep inactive, PINK1 modulator inactive, KB-3-1 cytotox inactive and SW480 rerep inactive.
Screening O=C(CC[C@H]1O[C@@H](n2ccc(=O)[nH]c2=O)[C@H](O)[C@@H]1O)N[C@@H](Cc1ccccc1)C(=O)NCC1CCCO1 (some centres undefined) returned KB-V1 MDR tox 7.3µM, PINK1 modulator inactive and KB-3-1 cytotox inactive.
For Cc1cccc(NC(=O)Cn2nnc3sc4c(c3c2=O)CC(C)(C)OC4)c1 the results were KB-V1 MDR tox inactive, MCF10A rerep inactive, PINK1 modulator inactive, KB-3-1 cytotox inactive and SW480 rerep inactive.
Screening CCOC(=O)c1ccc(-n2cccc2/C=C2\NC(=O)NC2=O)cc1 returned KB-V1 MDR tox 7.31µM, MCF10A rerep 7.31µM, PINK1 modulator inactive, KB-3-1 cytotox 5.8µM and SW480 rerep 18.4µM.
O=C(NC(=S)Nc1ccc(N2CCCCC2)cc1)c1ccco1 was read as KB-V1 MDR tox 8.2µM, MCF10A rerep inconclusive, PINK1 modulator inactive, KB-3-1 cytotox inactive and SW480 rerep inconclusive.
Cc1cc(NC(=O)CCN2C(=O)C3C4CCC(C4)C3C2=O)c(C)cc1Br (centres undefined) was read as KB-V1 MDR tox 15µM, MCF10A rerep inactive, PINK1 modulator inactive, KB-3-1 cytotox inactive and SW480 rerep inactive.
Screening CC(=O)c1ccc(N2CCN(CN3C(=O)CC4(CCCC4)C3=O)CC2)c(F)c1 returned KB-V1 MDR tox inactive, MCF10A rerep inconclusive, PINK1 modulator inactive, KB-3-1 cytotox inactive and SW480 rerep inactive.
For Cc1cccc(C)c1OCC(=O)N/N=C/c1ccc2c(c1)OCO2 the results were KB-V1 MDR tox 5.17µM, MCF10A rerep 5.8µM, PINK1 modulator inactive, KB-3-1 cytotox inconclusive and SW480 rerep inconclusive.
Screening CC(C(Sc1ccccc1N)c1ccccc1)[N+](=O)[O-] (centres undefined) returned KB-V1 MDR tox inactive, MCF10A rerep inconclusive, PINK1 modulator inactive, KB-3-1 cytotox 11.6µM and SW480 rerep inactive.
COc1ccc(C)cc1Nc1n[n+](-c2ccccc2)c(-c2c(OC)ccc3ccccc23)s1 was read as KB-V1 MDR tox inconclusive, MCF10A rerep inconclusive, PINK1 modulator inconclusive, KB-3-1 cytotox 18µM and SW480 rerep inactive[9.22 µM].
`Cc1oc2ccc(OS(C)(=O)=O)cc2c1C(=O)OC(C)C` gave KB-V1 MDR tox 13µM, MCF10A rerep inactive, PINK1 modulator inactive, KB-3-1 cytotox inactive and SW480 rerep inactive.
O=Cc1cccc2ccc3cccc(C(=O)O)c3c12 was read as KB-V1 MDR tox inactive, MCF10A rerep inactive, PINK1 modulator inactive, KB-3-1 cytotox inactive and SW480 rerep inactive.
`CC1(C)CSC(C)(C)C(=O)N1` gave KB-V1 MDR tox inconclusive, MCF10A rerep inactive, PINK1 modulator inactive, KB-3-1 cytotox inactive and SW480 rerep inactive.
O=C(/C=C/c1ccccc1Cl)c1cccnc1 was read as KB-V1 MDR tox inconclusive, MCF10A rerep 5.8µM, PINK1 modulator inactive, KB-3-1 cytotox inactive and SW480 rerep inconclusive.
For CC1CCCC(NC(=O)COC(=O)[C@@H](NC(=O)c2ccccc2Cl)C(C)C)C1C (some centres undefined) the results were KB-V1 MDR tox inactive, MCF10A rerep inactive, PINK1 modulator inactive, KB-3-1 cytotox inactive and SW480 rerep inactive.
O=c1[nH]c2cc3c(cc2cc1C(c1nnnn1Cc1ccccc1)N1CCCc2ccccc21)OCO3 (centres undefined) was read as KB-V1 MDR tox inactive, MCF10A rerep 3.7µM, PINK1 modulator inactive, KB-3-1 cytotox inconclusive and SW480 rerep inactive.
For COc1ccc2c(c1)C(=O)C(=O)N2CCS(=O)(=O)c1ccccc1 the results were KB-V1 MDR tox inactive, MCF10A rerep inconclusive, PINK1 modulator inactive, KB-3-1 cytotox inconclusive and SW480 rerep inconclusive.
Screening COc1ccc(Nc2nc(OC)nc(OC)n2)cc1 returned KB-V1 MDR tox inactive, MCF10A rerep inactive, PINK1 modulator inactive, KB-3-1 cytotox inactive and SW480 rerep inactive.
For Cc1ccc(S(=O)(=O)CC(CN2CCOCC2)N2CCOCC2)cc1 (centres undefined) the results were KB-V1 MDR tox inactive, MCF10A rerep inactive, PINK1 modulator inactive, KB-3-1 cytotox inactive and SW480 rerep inactive.
Screening c1ccc(N2CCCCC2)c(Nc2nc3ccccc3n3cnnc23)c1 returned KB-V1 MDR tox inactive, MCF10A rerep 12µM, PINK1 modulator inactive, KB-3-1 cytotox inconclusive and SW480 rerep inactive.
`O=C(C1CCN(Cc2ccc(Cl)cc2)CC1)N1CCN(C(c2ccccc2)c2ccccc2)CC1` gave KB-V1 MDR tox inconclusive, MCF10A rerep inconclusive, PINK1 modulator inactive, KB-3-1 cytotox 21µM and SW480 rerep inconclusive.
`COc1ccccc1Sc1nc(-c2ccccn2)ncc1OC` gave KB-V1 MDR tox inactive, MCF10A rerep inactive, PINK1 modulator inactive, KB-3-1 cytotox inconclusive and SW480 rerep inconclusive.
For CC(C)(C)c1nc(SCC(=O)Nc2nc3c(s2)CCCC3)c2ccccc2n1 the results were KB-V1 MDR tox inconclusive, MCF10A rerep inactive, PINK1 modulator inactive, KB-3-1 cytotox inactive and SW480 rerep inactive.
`CCOC(=O)C1CCCN(C(=O)c2cccc(S(=O)(=O)N(C)c3ccc(OC)cc3)c2)C1` (centres undefined) gave KB-V1 MDR tox inconclusive, MCF10A rerep inactive, PINK1 modulator inactive, KB-3-1 cytotox inactive and SW480 rerep inactive.
COc1ccc(CN(C2CCCCC2C)S(=O)(=O)c2ccc(S(=O)(=O)N(C)C)cc2)cc1OC (centres undefined) was read as KB-V1 MDR tox 6.51µM, MCF10A rerep inconclusive, PINK1 modulator inactive, KB-3-1 cytotox inactive and SW480 rerep inactive.
N#Cc1ccccc1Cn1c(=O)n(-c2ccc(F)c(Cl)c2)c(=O)c2sccc21 was read as PINK1 modulator inactive.
Screening CN(C)S(=O)(=O)N(CC(=O)Nc1ccc(C(F)(F)F)cc1)c1ccccc1 returned KB-V1 MDR tox inactive, PINK1 modulator inactive and KB-3-1 cytotox inactive.
`N#Cc1nc(-c2ccco2)oc1N1CCN(c2ccccc2)CC1` gave KB-V1 MDR tox inactive, MCF10A rerep inactive, PINK1 modulator inactive, KB-3-1 cytotox inactive and SW480 rerep inactive.
CC1C(C#N)=C(N)OC2=C1C(=O)CC(C)(C)C2 (centres undefined) was read as KB-V1 MDR tox inconclusive, MCF10A rerep inactive[0.0737 µM], PINK1 modulator inactive, KB-3-1 cytotox inactive and SW480 rerep inactive.
For Cc1ccc2nc(SCn3nnc4ccccc4c3=O)[nH]c2c1 the results were KB-V1 MDR tox 23.1µM, MCF10A rerep inconclusive, PINK1 modulator inactive, KB-3-1 cytotox inactive and SW480 rerep inactive.
For O[C@@H]1CN(CC2CCCCC2)[C@@H](c2ccccc2)C[C@H]1n1cc(-c2ccc(F)cc2)nn1 the results were KB-V1 MDR tox inactive, PINK1 modulator inconclusive and KB-3-1 cytotox 16.4µM.
